# Values without a mark were called inactive. A call without a number means that no potency is given here. Activity calls are given as the source filed them. Unless noted, calls come from the whole dose curve; as a rule, active = well fitted curve in the direction sought with a large enough effect in the repeat runs; inconclusive = weak or mixed curves; inactive = no such curve, though single readings can be large; an effect the other way counts as inactive or inconclusive.
# Key:
# [1] = qHTS assay to identify small molecule antagonists of the thyroid receptor (TR) signaling pathway - cell viability counter screen (AID 743064); note: nearly all actives have a fitted effect of over 50% in size; note: potency is the fitted concentration of half-maximal effect
# Procedure, shortened: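 Same-well viability check: GH3.TRE-Luc cells stimulated with 1 nM T3 alongside test compound for 23.5 h, followed by CellTiter-Fluor fluorescence.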
# [2] = qHTS assay to identify small molecule antagonists of the thyroid receptor (TR) signaling pathway (AID 743065); note: nearly all actives have a fitted effect of over 55% in size; note: potency is the fitted concentration of half-maximal effect
# Procedure, shortened: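 Antagonism measured as loss of luciferase signal in GH3 cells stably carrying a TRE-luciferase reporter, co-treated with compound and T3 (1 nM final) for 23.5 h at 37 C. Viability was read in the same well by CellTiter-Fluor.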
# [3] = tested on: thyroid hormone receptor (rat, GH3 cells); assay: qHTS assay to identify small molecule agonists of the thyroid receptor (TR) signaling pathway (AID 743066; calls by dose curve)
# [4] = target: Estrogen receptor (Homo sapiens) (UniProt P03372); assay: qHTS assay to identify small molecule antagonists of the estrogen receptor alpha (ER-alpha) signaling pathway (AID 743069; active = well fitted curve in the direction sought with a large enough effect in the signal ratio in the repeat runs, not every such curve was filed as active; inconclusive = weak or mixed curves, or effect the other way; inactive = no such curve, though single readings can be large or run the other way; the % refers to the signal ratio; note: potency is the fitted concentration of half-maximal effect)
# Procedure, shortened: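 ER-alpha-UAS-bla GripTite HEK293 line; 2% charcoal-stripped FBS overnight; plated, 4 hr 37C/5% CO2; cpd in DMSO + 17beta-estradiol, 18 hr 37C; LiveBLAzer B/G FRET substrate 2 hr RT; fluorescence intensity.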
# [5] = target: Estrogen receptor (Homo sapiens) (UniProt P03372); assay: qHTS assay to identify small molecule agonists of the estrogen receptor alpha (ER-alpha) signaling pathway (AID 743075; calls by dose curve;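 note: HEK293 GripTite cells with ER-alpha and UAS-driven beta-lactamase reporter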)
# [6] = qHTS assay to identify small molecule antagonists of the estrogen receptor alpha (ER-alpha) signaling pathway using the BG1 cell line - cell viability counter screen (AID 743081);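 note: compound given together with 17beta-estradiol as the ER stimulus; nearly all actives have a fitted effect of over 45% in size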; note: potency is the fitted concentration of half-maximal effect
# [7] = target: Aromatase (Homo sapiens) (UniProt P11511); assay: qHTS assay to identify aromatase inhibitors (AID 743083); note: nearly all actives have a fitted effect of over 55% in size; note: potency is the fitted concentration of half-maximal effect
# [8] = qHTS assay to identify aromatase inhibitors - cell viability counter screen (AID 743084);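 note: cells stimulated with testosterone during compound exposure; nearly all actives have a fitted effect of over 55% in size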; note: potency is the fitted concentration of half-maximal effect
# [9] = target: Aryl hydrocarbon receptor (Homo sapiens) (UniProt P35869); assay: qHTS assay to identify small molecule that activate the aryl hydrocarbon receptor (AhR) signaling pathway (AID 743085); note: nearly all actives have a fitted effect of over 15% in size; note: potency is the fitted concentration of half-maximal effect;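 for activation: HG2L7.5c1 human HepG2 liver cells with stably integrated DRE-driven firefly reporter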
# Procedure, shortened: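 Reporter assay in engineered HepG2 line HG2L7.5c1, whose plasmid carries twenty dioxin responsive elements upstream of firefly luciferase. Treatment lasted 24 h at 37C; ONE-Glo luminescence gauged induction.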
# [10] = qHTS assay to identify small molecule that activate the aryl hydrocarbon receptor (AhR) signaling pathway - cell viability counter screen (AID 743086); note: nearly all actives have a fitted effect of over 45% in size; note: potency is the fitted concentration of half-maximal effect
# Procedure, shortened: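 Cytotoxicity counter screen: CellTiter-Fluor signal (30 min, 37 C) in 4000 HepG2 cells/well carrying the DRE-luciferase reporter, following 24 h compound exposure at 37 C.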
# [11] = target: Peroxisome proliferator-activated receptor gamma (Homo sapiens) (UniProt P37231); assay: qHTS assay to identify small molecule agonists of the peroxisome proliferator-activated receptor gamma (PPARg) signaling pathway (AID 743094; active = well fitted activation curve with a large enough effect in the signal ratio in the repeat runs, not every such curve was filed as active; inconclusive = weak or mixed curves, or effect the other way; inactive = no such curve, though single readings can be large or run the other way; the % refers to the signal ratio)
# Procedure, shortened: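 Stably transfected HEK293H cells (GeneBLAzer PPARg UAS-bla) were incubated with test substances for 17 h at 37C after a 5 h pre-incubation; beta-lactamase activity was then detected by FRET substrate fluorescence.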
# [12] = qHTS assay to identify small molecule phospholipidosis (PLD) inducers (AID 1259344; active = well fitted curve in the direction sought with a large enough effect; inconclusive = small, poorly fitted or top-dose-only effect, or another doubt; inactive = no such curve, though single readings can be large; an effect the other way counts as inactive or inconclusive)
# Procedure, shortened: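 Phospholipidosis is scored by imaging LipidTOX-stained pits in HepG2 cells exposed to compound for 24 h at 37 C; pit counts and integrated intensities per well and per cell serve as outputs.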
# [13] = target: Nuclear receptor subfamily 1 group I member 2 (Rattus norvegicus) (UniProt Q9R1A7); assay: Rat pregnane X receptor (rPXR) activation by small molecules, qHTS assay (AID 1346983); conditions: rPXR luciferase reporter cells, One-Glo luminescence, 24 h; max activation: stronger effect = higher value; note: nearly all actives have a fitted effect of over 20% in size; note: potency is the fitted concentration of half-maximal effect
# Procedure, shortened: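 Luminescent readout (One-Glo luciferase, 30 min room temperature) followed 24 hr compound treatment at 37 C of rPXR cells plated 2,000 per well and preincubated 5hr; qHTS format with compounds delivered in DMSO.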
# [14] = target: Nuclear receptor subfamily 1 group I member 2 (Homo sapiens) (UniProt O75469); assay: CYP3A4 induction through human pregnane X receptor (PXR) by small molecules, qHTS assay (AID 1346984); note: nearly all actives have a fitted effect of over 40% in size; note: potency is the fitted concentration of half-maximal effect
# Procedure, shortened: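 DPX-2 reporter cells; 24h cpd, 37C; Luciferin-IPA 3uM final x3h; One-Glo 30 min RT; lumi read.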
# [15] = target: Nuclear receptor subfamily 1 group I member 2 (Homo sapiens) (UniProt O75469); assay: Human pregnane X receptor (PXR) activation by small molecules, qHTS assay (AID 1346985); note: nearly all actives have a fitted effect of over 40% in size; note: potency is the fitted concentration of half-maximal effect
# Procedure, shortened: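 DPX-2 cells (HepG2 co-transfected with a PXR response element and a CYP3A4-promoter luciferase construct) were seeded at 2,000 per well, rested 5 hr at 37C, then exposed to DMSO-dissolved compounds for 24 hr. Activation was read as luciferase luminescence.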
# [16] = qHTS assay to identify small molecule antagonists of the estrogen receptor alpha (ER-alpha) signaling pathway - cell viability counter screen (AID 743074; calls by dose curve;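 note: HEK293 cells carrying ER-alpha-UAS-bla reporter stimulated with 17beta-estradiol; nearly all actives have a fitted effect of over 45% in size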; note: potency is the fitted concentration of half-maximal effect)
# [17] = target: Estrogen receptor (Homo sapiens) (UniProt P03372); assay: qHTS assay to identify small molecule agonists of the estrogen receptor alpha (ER-alpha) signaling pathway using the BG1 cell line (AID 743079); conditions: BG1Luc4E2 cells, ERE-luciferase agonist, 22 h; activation: at 70.3 µM (top of the series); note: nearly all actives have a fitted effect of over 20% in size
# [18] = qHTS assay to identify small molecule antagonists of the estrogen receptor alpha (ER-alpha) signaling pathway using the BG1 cell line (AID 743080; calls by dose curve;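 note: BG1 cells stimulated with 17beta-estradiol alongside compound; nearly all actives have a fitted effect of over 25% in size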; note: potency is the fitted concentration of half-maximal effect)
# Procedure, shortened: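 Luciferase inhibition measured with ONE-Glo after 30 min at RT in BG1Luc4E2 cells given test compounds and 17beta-estradiol for 21.5 h at 37 C; CellTiter-Fluor viability read in the same wells beforehand.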
# Sequence of Peroxisome proliferator-activated receptor gamma (Homo sapiens) (P37231 whole entry, looked up): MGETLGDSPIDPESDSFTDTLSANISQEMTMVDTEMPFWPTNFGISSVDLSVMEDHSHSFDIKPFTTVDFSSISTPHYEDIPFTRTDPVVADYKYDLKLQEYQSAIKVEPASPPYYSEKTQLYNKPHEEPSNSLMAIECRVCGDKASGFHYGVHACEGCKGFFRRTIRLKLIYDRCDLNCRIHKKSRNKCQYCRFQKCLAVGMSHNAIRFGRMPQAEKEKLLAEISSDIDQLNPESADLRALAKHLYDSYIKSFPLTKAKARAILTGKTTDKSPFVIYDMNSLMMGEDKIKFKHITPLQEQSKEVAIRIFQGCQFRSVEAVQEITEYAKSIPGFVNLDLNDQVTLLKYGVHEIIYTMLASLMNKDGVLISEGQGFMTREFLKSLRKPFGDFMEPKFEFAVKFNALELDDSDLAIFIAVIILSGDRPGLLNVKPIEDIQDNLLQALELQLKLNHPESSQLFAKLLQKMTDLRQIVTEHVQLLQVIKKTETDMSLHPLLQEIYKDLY
# Sequence of Estrogen receptor (Homo sapiens) (P03372 whole entry, looked up): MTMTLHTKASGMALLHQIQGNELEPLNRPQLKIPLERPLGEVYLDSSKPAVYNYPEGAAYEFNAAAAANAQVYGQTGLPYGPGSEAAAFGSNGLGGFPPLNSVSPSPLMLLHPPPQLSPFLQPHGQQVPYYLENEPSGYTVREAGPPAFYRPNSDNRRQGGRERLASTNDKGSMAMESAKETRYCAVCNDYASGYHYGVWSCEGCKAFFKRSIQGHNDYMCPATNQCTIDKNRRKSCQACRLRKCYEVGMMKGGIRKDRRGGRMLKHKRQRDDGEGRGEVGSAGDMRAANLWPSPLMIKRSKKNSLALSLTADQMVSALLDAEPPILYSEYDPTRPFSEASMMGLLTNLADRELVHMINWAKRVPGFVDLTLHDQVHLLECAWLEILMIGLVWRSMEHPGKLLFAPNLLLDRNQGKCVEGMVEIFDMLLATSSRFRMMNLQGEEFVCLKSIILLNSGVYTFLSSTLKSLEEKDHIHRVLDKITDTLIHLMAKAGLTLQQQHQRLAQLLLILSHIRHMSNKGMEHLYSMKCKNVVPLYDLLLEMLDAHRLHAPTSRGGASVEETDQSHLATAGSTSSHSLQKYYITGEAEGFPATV
# Sequence of Aromatase (Homo sapiens) (P11511 whole entry, looked up): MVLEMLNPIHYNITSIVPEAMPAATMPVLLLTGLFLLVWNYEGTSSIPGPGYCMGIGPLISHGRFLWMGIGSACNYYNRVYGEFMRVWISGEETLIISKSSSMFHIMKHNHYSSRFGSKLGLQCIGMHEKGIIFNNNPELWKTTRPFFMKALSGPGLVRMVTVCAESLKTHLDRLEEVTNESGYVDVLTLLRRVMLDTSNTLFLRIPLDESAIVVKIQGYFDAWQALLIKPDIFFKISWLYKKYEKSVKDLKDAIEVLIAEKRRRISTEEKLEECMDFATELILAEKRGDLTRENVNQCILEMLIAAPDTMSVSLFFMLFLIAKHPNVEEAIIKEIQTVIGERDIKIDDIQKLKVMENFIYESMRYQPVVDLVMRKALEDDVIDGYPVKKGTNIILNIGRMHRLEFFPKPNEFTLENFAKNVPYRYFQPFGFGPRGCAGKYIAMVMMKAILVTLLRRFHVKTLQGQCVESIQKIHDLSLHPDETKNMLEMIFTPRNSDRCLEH
# Sequence of Aryl hydrocarbon receptor (Homo sapiens) (P35869 whole entry, looked up): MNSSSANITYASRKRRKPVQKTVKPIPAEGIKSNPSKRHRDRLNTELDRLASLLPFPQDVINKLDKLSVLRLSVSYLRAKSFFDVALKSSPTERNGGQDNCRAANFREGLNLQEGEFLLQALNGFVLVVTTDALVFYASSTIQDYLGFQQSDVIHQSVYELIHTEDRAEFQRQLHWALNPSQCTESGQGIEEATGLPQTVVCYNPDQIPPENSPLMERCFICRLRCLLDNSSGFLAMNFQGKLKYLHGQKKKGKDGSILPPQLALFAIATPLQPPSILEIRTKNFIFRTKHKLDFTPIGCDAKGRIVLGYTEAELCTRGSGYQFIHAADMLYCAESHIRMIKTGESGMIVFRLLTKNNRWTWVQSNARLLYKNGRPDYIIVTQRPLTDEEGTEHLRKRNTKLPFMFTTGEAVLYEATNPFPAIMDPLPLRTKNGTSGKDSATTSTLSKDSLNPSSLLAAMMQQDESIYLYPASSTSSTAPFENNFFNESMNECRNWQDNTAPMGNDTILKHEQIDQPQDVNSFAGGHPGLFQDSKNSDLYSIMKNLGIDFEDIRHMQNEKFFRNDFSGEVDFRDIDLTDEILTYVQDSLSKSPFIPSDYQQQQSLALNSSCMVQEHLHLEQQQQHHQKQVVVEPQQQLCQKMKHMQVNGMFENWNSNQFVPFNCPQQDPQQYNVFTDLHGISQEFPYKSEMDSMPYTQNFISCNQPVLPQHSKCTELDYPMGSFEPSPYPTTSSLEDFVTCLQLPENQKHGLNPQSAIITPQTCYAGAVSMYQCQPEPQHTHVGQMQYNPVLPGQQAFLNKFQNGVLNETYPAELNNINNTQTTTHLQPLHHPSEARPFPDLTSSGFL
# Sequence of Nuclear receptor subfamily 1 group I member 2 (Rattus norvegicus) (Q9R1A7 whole entry, looked up): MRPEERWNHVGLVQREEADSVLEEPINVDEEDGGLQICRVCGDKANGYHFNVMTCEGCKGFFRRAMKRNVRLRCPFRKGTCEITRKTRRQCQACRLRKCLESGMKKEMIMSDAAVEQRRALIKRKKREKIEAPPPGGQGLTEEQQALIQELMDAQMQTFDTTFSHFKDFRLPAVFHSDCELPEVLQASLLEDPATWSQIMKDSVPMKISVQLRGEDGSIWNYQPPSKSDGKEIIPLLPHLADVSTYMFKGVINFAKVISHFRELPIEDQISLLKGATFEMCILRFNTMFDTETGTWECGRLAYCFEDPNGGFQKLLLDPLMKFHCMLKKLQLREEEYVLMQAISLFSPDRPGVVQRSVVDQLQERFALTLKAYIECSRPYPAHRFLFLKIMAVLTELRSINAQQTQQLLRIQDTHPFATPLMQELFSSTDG
Compound,Potency [1],Potency [2],Potency [3],Potency [4],Potency [5],Potency [6],Potency [7],Potency [8],Potency [9],Potency [10],Potency [11],Potency [12],max activation [13] [%],Potency [14],Potency [15],Potency [16],Potency [17],Potency [18],Potency [13],activation [17]
Cc1cc(-c2ccc(N=Nc3c(S(=O)(=O)O)cc4cc(S(=O)(=O)O)cc(N)c4c3O)c(C)c2)ccc1N=Nc1c(S(=O)(=O)O)cc2cc(S(=O)(=O)O)cc(N)c2c1O,23.7 µM (active),11.9 µM (active),inactive,inactive,inactive,21.1 µM (active),11.9 µM (active),13.3 µM (active),inactive,15 µM (active),inactive,inactive,-20.2,inactive,inactive,,,,,
Nc1nc(=O)n([C@@H]2CS[C@H](CO)O2)cc1F,inactive,inactive,inactive,,,inactive,,,,inactive,,inactive,2.33,inactive,inactive,inactive,,,,
COc1cc(/C=C/C(=O)N2CCN(CC(=O)N3CCCC3)CC2)cc(OC)c1OC,inactive,inactive,inactive,inactive,inactive,inactive,,inactive,inactive,inactive,inactive,inactive,0.536,inactive,inactive,,inactive,inactive,,
CCCCCCCCCCCCCCCCOCCOCCOCCOCCOCCOCCOCCOCCOCCOCCOCCOCCOCCOCCOCCOCCOCCOCCOCCOCCO,29.8 µM (active),26.6 µM (active),inactive,4.25 µM [inconclusive] (active),,23.7 µM (active),,,inactive,,,inactive,-15.6,inactive,inactive,21.3 µM (active),,3.76 µM (active),,
Cc1ncc(C[n+]2csc(CCOP(=O)(O)OP(=O)(O)O)c2C)c(N)n1,inactive,inactive,inactive,,,inactive,inactive,inactive,inactive,inactive,inactive,inactive,-0.276,inactive,inactive,inactive,,,,
CC[C@@]1(O)C(=O)OCc2c1cc1n(c2=O)Cc2cc3c([N+](=O)[O-])cccc3nc2-1,2.37 µM (active),0.473 µM (active),inactive,4.77 µM [inconclusive] (active),inactive,,0.596 µM (active),,,,,inactive,,inactive,inactive,inactive,,0.266 µM (active),6.31 µM (active),
CCCC(=O)O[C@]1(C(=O)COC(C)=O)CC[C@H]2[C@@H]3C[C@H](F)C4=CC(=O)C=C[C@]4(C)[C@@]3(F)[C@@H](O)C[C@@]21C,inactive,inactive,inactive,inactive,inactive,inactive,inactive,,inactive,inactive,,inactive,,inactive,inactive,inactive,inactive,,2.51 µM (active),
O=[n+]1ccn([O-])c2ccccc21,inactive,inactive,inactive,,,inactive,,,,inactive,,inactive,-1.36,inactive,inactive,inactive,,,,
O=S(=O)(O)c1cc(O)c2c(N=Nc3ccc(Nc4ccccc4)c4c(S(=O)(=O)O)cccc34)cc(S(=O)(=O)O)cc2c1,26.6 µM (active),23.7 µM (active),inactive,inactive,inactive,15 µM (active),23.7 µM (active),16.8 µM (active),,11.9 µM (active),inactive,inactive,-12,inactive,inactive,inactive,,,,
CN(C)c1ccc(C(=C2C=CC(=[N+](C)C)C=C2)c2c(O)c(S(=O)(=O)[O-])cc3cc(S(=O)(=O)O)ccc23)cc1,29.8 µM (active),11.9 µM (active),inactive,inactive,inactive,23.7 µM (active),26.6 µM (active),29.8 µM (active),inactive,26.6 µM (active),inactive,inactive,-15.3,inactive,inactive,,,,,
OC1OC[C@@H](O)[C@H](O)[C@@H]1O (stereo not given in full),inactive,inactive,inactive,,,inactive,inactive,inactive,inactive,inactive,inactive,inactive,0.988,inactive,inactive,inactive,,,,
C[C@@H](O)[C@H]1C(=O)N2C(C(=O)[O-])=C(SC3Cn4cnc[n+]4C3)[C@H](C)[C@H]12 (stereo not given in full),inactive,inactive,inactive,,,inactive,inactive,inactive,inactive,inactive,inactive,inactive,0.401,inactive,inactive,inactive,,,,
C[C@@](Cc1ccc(O)c(O)c1)(NN)C(=O)O,inactive,inactive,inactive,inactive,inactive,inactive,inactive,inactive,inactive,inactive,inactive,inactive,-6.63,inactive,inactive,inactive,,inactive,,
O=C(O)CCC/C=C\C[C@@H]1[C@@H](/C=C/[C@@H](O)COc2cccc(C(F)(F)F)c2)[C@H](O)C[C@@H]1O,inactive,inactive,inactive,inactive,,inactive,inactive,inactive,,inactive,inactive,inactive,-3.83,inactive,inactive,inactive,,,,49.9% (active)
O=C1N=C2SCCN2C(=O)C1Cc1ccc(Cl)cc1 (stereo not given),inactive,inactive,inactive,,,inactive,,,,,,inactive,-2.07,inactive,inactive,inactive,,,,
CCN(CC)CCOc1ccccc1OC,inactive,inactive,inactive,,,inactive,inactive,inactive,inactive,inactive,inactive,inactive,-0.861,inactive,inactive,inactive,,,,
CC1(C)S[C@@H]2[C@H](NC(=O)C3(N)CCCCC3)C(=O)N2[C@H]1C(=O)O,inactive,inactive,inactive,,,inactive,inactive,inactive,inactive,inactive,,inactive,-4.4,inactive,inactive,inactive,,,,
NC(=S)N=Nc1ccc(NN=C(N)N)cc1,23.7 µM (active),26.6 µM (active),inactive,,inactive,26.6 µM (active),,23.7 µM (active),11.9 µM (active),29.8 µM (active),,inactive,-0.862,inactive,inactive,inactive,inactive,inactive,,
O=C(O)c1nc(=O)[nH]c(=O)[nH]1,inactive,inactive,inactive,,,inactive,inactive,inactive,inactive,inactive,,inactive,-2.15,inactive,inactive,inactive,,,,
CCCCC[C@H](O)/C=C/[C@@H]1[C@H]2C/C(=C/CCCC(=O)O)O[C@H]2C[C@H]1O,inactive,inactive,inactive,,,,inactive,inactive,inactive,inactive,inactive,inactive,-0.736,inactive,inactive,inactive,inactive,,,
CC(C)N=c1cc2n(-c3ccc(Cl)cc3)c3ccccc3nc-2cc1Nc1ccc(Cl)cc1,7.17 µM (active),6.39 µM (active),,inactive,inactive,11.4 µM (active),inactive,,inactive,inactive,inactive,inactive,-3.58,inactive,inactive,inactive,inactive,,,
CC(C)CCC[C@@H](C)[C@H]1CC(=O)C2=C3CC[C@H]4C[C@@H](O)CC[C@]4(C)[C@H]3CC[C@@]21C,inactive,,inactive,inactive,inactive,inactive,inactive,inactive,inactive,inactive,inactive,inactive,-2.36,inactive,inactive,,inactive,inactive,,
C=CC1=C(C)C2=CC3=NC(=C(CC(=O)[O-])C4=NC(=C(C)C4=C([O-])[O-])C=c4[n-]c(c(C)c4CC)=CC1=N2)C(CCC(=O)[O-])C3C.[Cu+2].[Na+].[Na+].[Na+] (stereo not given),26.6 µM (active),,inactive,inactive,inactive,29.8 µM (active),inactive,23.7 µM (active),,23.7 µM (active),inactive,inactive,-0.69,inactive,inactive,inactive,inactive,,,
NCCCC[C@H](N)C(=O)O,inactive,,,inactive,inactive,inactive,inactive,inactive,inactive,inactive,inactive,inactive,-0.992,inactive,inactive,inactive,inactive,inactive,,
CNCC(O)c1ccc(OC(=O)C(C)(C)C)c(OC(=O)C(C)(C)C)c1 (stereo not given),12.7 µM (active),,inactive,inactive,inactive,,inactive,inactive,inactive,inactive,inactive,inactive,0.121,inactive,inactive,inactive,inactive,inactive,,
CCN(CC)CCC(=O)N1c2ccccc2Sc2ccc(Cl)cc21,23.7 µM (active),26.6 µM (active),,inactive,inactive,,inactive,inactive,inactive,,inactive,inactive,3.32,14.1 µM (active),14.1 µM (active),inactive,,inactive,,
C=C1CC[C@H](O)CC1=C/C=C1\CCC[C@]2(C)[C@@H]([C@H](C)CCCC(C)(C)O)CC[C@@H]12,11.9 µM (active),6.68 µM (active),,,inactive,inactive,inactive,inactive,,inactive,,inactive,-20.1,inactive,inactive,23.9 µM (active),,,,
C[N+]1(C)[C@@H]2CC(OC(=O)C(O)(c3cccs3)c3cccs3)C[C@H]1[C@@H]1O[C@@H]12 (stereo not given in full),inactive,,,inactive,inactive,inactive,inactive,inactive,inactive,,inactive,inactive,-1.38,inactive,inactive,inactive,,inactive,,
